JMJD2A Tudor inh: inhibitors of human JMJD2A Tudor domain. actives 4.4% (n = 390,000). Potency, µM (top dose mostly 114 µM), for inactives: top-dose activity change, negative = inhibition, most hits filed as inhibitors. O75164. AlphaScreen JMJD2A-Tudor / H3K4me3 peptide binding; note: % is set by controls: 0 for no effect and ±100 for the full control effect; nearly all actives have a fitted effect of over 50% in size
BAZ2B inh: blocks human BAZ2B; Potency, µM (top dose mostly 114 µM), for inactives: top-dose activity change, negative = inhibition, most hits filed as inhibitors; Q9UIF8; AID 504333; AlphaScreen BAZ2B-H3K14Ac peptide displacement; actives 4.4% (n = 360,000); note: % is set by controls: 0 for no effect and ±100 for the full control effect; nearly all actives have a fitted effect of over 60% in size
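Protein-peptide AlphaScreen: BAZ2B 50 nM, b-H3K14Ac 50 nM, 1x PBS pH 7.4 + 0.01% Tween-20. Preincubation 30 min RT; cpd 30 min RT (top 110 uM); beads 20 min RT, light-protected.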
PLK1 PBD block: blocks phosphopeptide binding to human PLK1 polo-box domain; P53350; Plk1 PBD binding of FITC phosphopeptide, fluorescence polarization; Potency, µM, for inactives: max response, negative = inhibition, usual class: inhibitors; actives 2.8% (n = 360,000); note: series mostly up to about 57 µM; % is set by controls: 0 for no effect and ±100 for the full control effect; nearly all actives have a fitted effect of over 65% in size
Target sequence (P53350 whole entry, looked up, the tested form may be a part): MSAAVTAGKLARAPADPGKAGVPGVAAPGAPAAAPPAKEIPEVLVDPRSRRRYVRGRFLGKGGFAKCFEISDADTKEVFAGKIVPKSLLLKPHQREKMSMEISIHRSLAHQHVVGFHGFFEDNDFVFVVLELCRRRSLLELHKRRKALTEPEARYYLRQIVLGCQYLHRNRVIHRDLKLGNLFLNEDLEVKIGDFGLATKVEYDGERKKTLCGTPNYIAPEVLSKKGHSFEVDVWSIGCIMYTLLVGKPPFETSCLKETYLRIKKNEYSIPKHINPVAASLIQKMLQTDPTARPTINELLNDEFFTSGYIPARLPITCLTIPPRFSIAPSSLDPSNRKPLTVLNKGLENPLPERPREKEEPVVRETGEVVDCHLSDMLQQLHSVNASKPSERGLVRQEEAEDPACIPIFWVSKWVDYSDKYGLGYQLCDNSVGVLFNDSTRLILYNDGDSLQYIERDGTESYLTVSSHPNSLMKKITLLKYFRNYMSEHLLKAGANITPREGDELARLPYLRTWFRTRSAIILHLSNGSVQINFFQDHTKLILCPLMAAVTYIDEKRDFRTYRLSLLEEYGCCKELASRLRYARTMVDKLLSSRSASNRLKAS
G9a block: blocks human histone lysine methyltransferase G9a. Q96KQ7. G9a H3K9 monomethylation, AlphaScreen, 2 h. Potency, µM (titrated, usually from 102 µM), inactives show at the top dose activity, negative = inhibition, actives largely listed as inhibitors. actives 8.8% (n = 350,000); note: % is set by controls: 0 for no effect and ±100 for the full control effect; nearly all actives have a fitted effect of over 75% in size
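AlphaScreen read-out: biotin-H3K9 peptide (500 nM) methylation by 20 nM enzyme with 20 uM SAM, 2 h at room temperature after 15 min compound preincubation; anti-monomethyl H3K9 antibody plus donor/acceptor beads, 10 min dark.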
ALOX12 inh: ALOX12 (human) lipoxygenase inhibition; P18054; AID 1671190; actives 1.1% (n = 580,000); purified 12hLO, xylenol orange hydroperoxide absorbance; Potency, µM (series often up to 108 µM), inactives show at the top dose activity change, negative = inhibition, usual class: inhibitors; note: % is set by controls: 0 for no effect and ±100 for the full control effect
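Purified human 12hLO at 150 nM in 25 mM Hepes, 0.01% Triton X-100, pH 7.0, preincubated 15 min at room temperature with compound. Reaction started with 40 uM arachidonic acid, 30 min at room temperature. Hydroperoxide measured by Fe-xylenol orange, 573/405 nm absorbance ratio.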
HP1b chromo inh: blocks HP1-beta chromodomain binding to methylated histone tails | P83916 | AlphaScreen HP1-beta / biotin-H3K9me3 peptide binding | Potency, µM (titrated, usually from 114 µM), for the others: top-dose activity change, negative = inhibition, actives largely listed as inhibitors | actives 0.56% (n = 390,000) | AID 540317; note: nearly all actives have a fitted effect of over 70% in size
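AlphaScreen: HP1-beta (50 nM) preformed 30 min with biotin-H3(1-18)K9me3 peptide (50 nM) in PBS pH 7.4, 0.01% Tween-20. Compound added for 30 min at RT, then streptavidin donor/nickel chelate acceptor beads (10 ug/mL) for 30 min.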
Starred values were filed as active, the others as inactive; i = inactive; ? = inconclusive; . = not tested or not shown; ! = repeats disagree; [ ] = remark or other dose. Only some compounds are listed: those with a hit (about 9% of all), similar ones and a draw of the others. Calls come from the whole dose curve; as a rule, active = well fitted curve in the direction sought with a large enough effect; inconclusive = small, poorly fitted or top-dose-only effect, or another doubt; inactive = no such curve, though single readings can be large; an effect the other way counts as inactive or inconclusive. Potency is the fitted concentration of half-maximal effect.

SMILES | JMJD2A Tudor inh | BAZ2B inh | PLK1 PBD block | G9a block | ALOX12 inh | HP1b chromo inh
C=CCn1c(SCc2nc3sc(C(=O)O)c(C)c3c(=O)[nH]2)nnc1-c1ccc(C(C)(C)C)cc1 | 28µM* | 50µM* | -23% | 14µM* | -9% | -19%
Cc1cccc(OCC(=O)N/N=C/C=C/c2ccco2)c1 | -35% | ? | -19% | 8.9µM* | ? | -1%
Cc1cc(/C=C2\C(=N)N3N=C(S(C)(=O)=O)SC3=NC2=O)c(C)n1Cc1ccccc1 | ? | -37% | 27µM* | 45µM* | ? | -19%
Cc1cc2nc(CS)[nH]c2cc1C | -20% | -13% | ? | 10µM* | 0% | 12%
Cn1c(CNc2cccc(C(F)(F)F)c2)n[nH]c1=S | ? | -7% | 27µM* | 20%[0.501 µM] | 0% | ?
O=C(CSC(=S)N1CCCC1)Nc1cc2c(cc1Br)OCCO2 | -3% | -14% | -4% | 7% | -12% | 28%
CCN(CC)c1ccc(NC(=O)CN2C(=O)c3cccnc3Oc3ccccc32)c(C)c1 | ? | ? | . | 8.9µM* | -30% | -20%
Cc1ccc(-n2c(C)nn(Cc3ccc([N+](=O)[O-])cc3)c2=O)cc1 | -7% | ? | -3% | -36% | -17% | 1%
O=C(N1CCN([S+](=O)([O-])Cc2ccccc2F)CC1)N1CC2CC(C1)[C@H]1CCCC(=O)N1C2 (some centres not stated) | . | . | . | . | 45% | .
CC(C)COc1ccc(C(=O)OCC(=O)NCc2cccs2)cc1 | -2% | . | -2% | . | -14% | 45%
COc1cccc(N2C(=O)[C@@H]3C[C@@H](NC(=O)c4snnc4C)CCN3C2=O)c1 | . | . | . | . | 16%[176 µM] | .
Cc1cccc(OC(C)C(=O)Nc2ccc(N3CCCCC3)cc2)c1 (configuration not stated) | ? | ? | -2% | 22µM* | -11% | -22%
Cc1cc(C(=O)CSc2nc3ccccc3n2C)c(C)n1C | ? | ? | -6% | ? | 3% | -24%
Cc1noc(-c2cn(C3CCCN(C(=O)c4ccc(Cl)cc4)C3)nn2)n1 (configuration not stated) | . | . | . | . | 14% | .
COc1ccc(N2CCN(C(c3ccc4ncccc4c3)c3nnnn3C(C)(C)C)CC2)cc1 (configuration not stated) | ? | 35µM* | -4% | ? | -13% | -12%
O=C(Nn1c(Cc2cccs2)nc2ccccc2c1=O)c1ccc(F)c(F)c1 | -13% | 9% | -3% | 9%[59 µM] | -11% | 30%
Cc1cc(C)c2c(C)c(C(=O)Nc3c(C)n(C)n(-c4ccccc4)c3=O)oc2c1 | -11% | 1% | 2% | 71µM* | -5% | 35%
CCC(C(=O)Nc1cc(-c2cn3cccnc3n2)ccc1C)c1ccccc1 (configuration not stated) | 22µM* | 3% | . | 8%[59 µM] | -15% | 29%[57 µM]
COc1ccc(CC(=O)Nc2ccc3c(C)cc(=O)oc3c2)cc1OC | -10% | 1% | -6% | -4%[59 µM] | 9% | 10%
CCn1c(C)nnc1SCC(=O)Nc1ccc(C(C)=O)cc1 | -1% | -6% | 3% | -6% | 13% | 44%
CCNc1ccc(N=Nc2c(C)n(C)n(-c3ccccc3)c2=O)cc1 | -27% | 32µM* | -5% | ? | ? | 6%
Cc1ccc2oc(=O)c(/C=C(\O)CC(C)C)nc2c1 | -17% | -35% | -10% | 50µM* | -7% | 18%
CCOc1ccc(C2C(C(N)=O)=C(C)Nc3nc(SCc4ccccc4F)nn32)cc1 (configuration not stated) | -8% | -14% | . | -23%[59 µM] | 0% | 31%
COC(=O)C1=C(C)N(c2ccc(OC)c(OC)c2)C(=O)C1 | -17% | -2% | -15% | 71µM* | -14% | 50%
COc1ccc(-n2c(Cc3cccn3C)nnc2SCC(=O)Nc2ccccc2OC)cc1 | -34% | ? | -25% | 45µM* | 465% | 18%
SMILES | JMJD2A Tudor inh | BAZ2B inh | PLK1 PBD block | G9a block | ALOX12 inh | HP1b chromo inh
COc1cc2c(cc1OC)C(C)N(C(=O)Cn1ncc3c1-c1cc(C)ccc1OC3)CC2 (configuration not stated) | -18% | -5% | 0% | -14%[59 µM] | -18% | 35%
CC(C)(C)OC(=O)[C@H](CCCCN)NC(=O)c1nc[nH]c1C(=O)NCCCCCN | -22% | ? | -5% | -10%[12.7 µM] | 5% | 1%
COc1ccc(N=CC2CCCCC2=O)c([N+](=O)[O-])c1 (configuration not stated) | 25µM* | . | 3% | . | -1% | 45µM*
COc1ccc(C(=O)Nc2cccc(-c3nc4ccccc4o3)c2)cc1 | . | . | . | . | -12% | .
COc1cc(C)c(Cl)c(C)c1S(=O)(=O)NC1CC(C)(C)NC(C)(C)C1 | 6% | 5% | 3% | -47% | -10% | 25%
CC1CCCN(C(=O)COc2ccc(NC(=O)c3cccs3)cc2)C1 (configuration not stated) | -34% | ? | -9% | -14%[59 µM] | -18% | 9%
CCn1c(C)cc(C(=O)COc2ccc3ccc(=O)oc3c2)c1C | . | . | . | . | 0% | .
CC1CC(C)CN(Cc2nc(N)nc(Nc3ccccc3)n2)C1 (configuration not stated) | ? | ? | -1% | . | -9% | 22%
O=[N+]([O-])c1nn(-c2cccc(Cl)c2)n(O)c1=NCc1cccnc1 | ? | ? | -6% | 7.9µM* | -24% | -21%
Cc1sc(NCc2ccccc2)nc1-c1ccccc1 | ? | . | . | . | . | 5%
O=C(Nc1ccc(N2CCN(C(=O)c3ccco3)CC2)cc1)c1ccc(Br)cc1 | -9% | -17% | 0% | 0% | 9% | 37%
CCOc1ccccc1NC(=O)COC(=O)CN(C)S(=O)(=O)c1ccc(C)cc1 | 89µM* | -21% | 27µM* | -4%[59 µM] | 1% | 7%
O=C(NCc1ccco1)C1c2ccccc2Oc2ccccc21 | 50µM* | -9% | -24% | ? | 44% | 1%
COc1ccc(C=NN=C2c3ccccc3-c3ccccc32)cc1OC | 13µM* | . | 9% | . | -16% | ?
Cc1nc(Nc2ccccc2F)c2oc3ccccc3c2n1 | 5% | -36% | 5% | 32µM* | -65% | 23%
O=C(NC1CCCCC1)Oc1cccc2ccccc12 | ? | -4% | 24µM* | 3% | ? | ?
OC[C@@H]1CN(Cc2cccnc2)C[C@H](n2cnc3c(N4CCCC4)ncnc32)O1 | . | . | -3% | . | 4% | .
CCSC1=C(C#N)C2(CCCCC2)C(C#N)C(=O)N1 (configuration not stated) | -13% | . | -3% | -4%[59 µM] | -14% | 28%
CC(C)(C)C(=O)Oc1ccc2cc(-c3ccc4ccccc4n3)c(=O)oc2c1 | 3% | 19% | -10% | 47%[59 µM] | 2% | 61%
Cc1nc2c3ccccc3nc(NNC(=O)CCC(=O)NCCC(C)C)n2n1 | 8% | -1% | -2% | 50µM* | -4% | 37%
CCCCn1c(N)c(N(CCC(C)C)C(=O)C2CCN(C(=O)c3ccccc3C)CC2)c(=O)[nH]c1=O | 2% | 8% | -8% | -47% | 1% | 25%
